# Reference: PubChem BioAssay
# Values joined by “and” are separate entries in the source; they are usually repeats but may differ in a detail not shown here. Equal entries are not always repeated. Inconclusive results are not listed. Active and inactive are the calls of the source. Unless noted, no rule for the calls is given here.
# Tests used:
# [1] = biological target: ATP-dependent translocase ABCB1 (Homo sapiens) (UniProt P08183); assay: MDR1 (ABCB1) efflux transporter inhibition, cell-based (AID 377; in the data active = fluorescence slope change above about 50%); conditions: MDR1-expressing cells, fluorescent substrate accumulation slope; stronger effect = higher value; concentration not given here
# [2] = circadian clock period modulators, cell-based, LOPAC library, luminescence reporter (AID 2774); conditions: circadian reporter cells, at 7 µM, actives lie on both sides;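 also: values are relative to mean of DMSO wells on each plate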
# [3] = system: Neuropilin-2 / VEGF-C interaction (human); assay: inhibitors of NRP2–VEGF-C binding, biochemical, microplate binding format, z-score (AID 743281); conditions: microplate NRP2/VEGF-C binding assay; stronger effect = lower value
# [4] = growth inhibition of DIPG glioma cells, dose response, cell-based, SU-DIPG-XIII, MIPE5.0, CellTiter-Glo, qHTS (AID 1347064; cut-off not given, nearly all actives have AC50 up to about 23 µM;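 as to AC50: cells exposed to compound for 48 hours before the viability read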); conditions: SU-DIPG-XIII viability, CellTiter-Glo ATP luminescence
# [5] = system: Aerobactin synthetase IucA (Klebsiella pneumoniae); assay: IucA aerobactin synthetase inhibitors, biochemical, Tocris library, absorbance (AID 1345561); conditions: purified IucA enzyme assay, absorbance (OD) read-out; stronger effect = lower value;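 tested at 8 µM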;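 also: 100% = enzyme without compound and 0% = no enzyme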
# [6] = inhibitors of Cryptococcus chitosan production, flow cytometry, Cibacron Brilliant Red staining (AID 1347148); conditions: Cryptococcus neoformans chitosan, stronger effect = lower value; at 99.1 µM unless noted;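 also: compound exposure lasted three days at 37 degrees C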
# [7] = antimalarial activity against Dd2 strain (AID 2302;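 active = growth inhibition above 50% at the single 2 µM test dose, taken to imply half-maximal potency below 2 µM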;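 also: 0% = DMSO untreated growth and 100% = chloroquine plus artemisinin killed control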); conditions: P. falciparum Dd2 in RBCs, LDH growth readout, 72 h; at 2 µM; stronger effect = higher value
# [8] = biological target: L-lactate dehydrogenase (Plasmodium falciparum (isolate CDC / Honduras)) (UniProt Q27743); assay: PfLDH activity inhibition – cell lysate, 3D7 strain, counter-screen for P. falciparum growth inhibition project (AID 2304);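 also: 0% = vehicle and 100% = reference inhibitor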; conditions: P. falciparum 3D7 crude extract, LDH APAD/NBT absorbance; at 2 µM; stronger effect = higher value
# [9] = inhibition of 3D7 malaria parasite growth – strain 3D7 (AID 2306);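 also: 0% = DMSO wells and 100% = chloroquine plus artemisinin control wells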; conditions: P. falciparum 3D7 erythrocytic growth, LDH absorbance, 72 h; at 2 µM; stronger effect = higher value
# [10] = liver-stage malaria parasite growth inhibition, primary screen, cell-based, HepG2, luciferase luminescence, HepG2 viability (AID 624349; in the data active = parasite load remaining mostly below about 12%, no sharp cut-off; inactive = mostly above about 10%;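 also: 100% = mean of DMSO negative control wells on the same plate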); conditions: P. berghei liver stage in HepG2, luciferase luminescence, concentration not given here; parasite load remaining: stronger effect = lower value; viability: measured here: HepG2 viability without parasites
# [11] = modifiers of HSF1 nuclear foci, imaging, Selleck Cancer Library (AID 1347162; in the data active = plate-normalised HSF1 focus index below about 0.46); conditions: human cells, at 10 µM; SSMD: measured here: HSF1 foci SSMD mean; cell count: measured here: cell number; plate-normalised HSF1 focus index: stronger effect = lower value
# [12] = CRL2098 osteosarcoma cell growth inhibition, synergistic combos for chromothripsis tumors, BGB or cisplatin IC20 combos (AID 1671454; in the data active = inhibition above about 80%;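 also: cells exposed for 96 h before readout; 0% = vehicle DMSO and 100% = killing by high DMSO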); conditions: CRL2098 osteosarcoma cells, drug combinations, stronger effect = higher value
# [13] = HD-MB03 medulloblastoma cell growth inhibition, synergistic combos for chromothripsis tumors, BGB or cisplatin IC20 combos (AID 1671455; in the data active = inhibition above about 83%;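 also: 0% = vehicle DMSO and 100% = high DMSO as cytotoxic control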); conditions: HD-MB03 medulloblastoma cells, stronger effect = higher value
# [14] = UWB1.289 ovarian carcinoma cell growth inhibition, synergistic combos for chromothripsis tumors, BGB or cisplatin combos (AID 1671456; in the data active = inhibition above about 80%;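 also: cells exposed to compound for four days; 0% = vehicle DMSO and 100% = killing by high DMSO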); conditions: UWB1.289 ovarian carcinoma cells, stronger effect = higher value
# [15] = LFS_MB_2R medulloblastoma cell growth inhibition, synergistic combos for chromothripsis tumors, cisplatin combos (AID 1671457; in the data active = inhibition above about 80%;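 also: cells exposed to compound for four days before readout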); conditions: LFS_MB_2R medulloblastoma cells, stronger effect = higher value
# [16] = UWB1.289_BRCA1 ovarian cancer growth, cell-based, BGB or cisplatin combinations (AID 1671459; in the data active = inhibition above about 80%); conditions: UWB1.289 BRCA1 ovarian carcinoma, drug combinations, stronger effect = higher value
# [17] = human astrocyte viability loss, single and combined drugs, cytotoxicity control for chromothriptic childhood tumor combination screen, cell-based, BGB or cisplatin IC20 combos (AID 1671460; in the data active = inhibition above about 80%;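 also: cells exposed to compounds for 96 hours before viability readout; 0% = vehicle and 100% = killing control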); conditions: Human astrocytes, drug combinations, stronger effect = higher value
# [18] = measured here: combination with BGB at IC20, at 0.5 µM
# [19] = measured here: combination with cisplatin at IC20, at 0.5 µM
# [20] = measured here: combo with BGB at IC20, at 0.5 µM
# [21] = measured here: combo with cisplatin at IC20, at 0.5 µM
# [22] = measured here: inhibition with BGB combination, at 0.05 µM
# [23] = measured here: inhibition with cisplatin combination, at 0.05 µM
# [24] = measured here: combination with cisplatin, at 0.5 µM
# [25] = measured here: combination with cisplatin, at 5 µM
# [26] = BGB combination, concentration series, at 5 µM
# [27] = cisplatin combination, concentration series, at 5 µM
# [28] = measured here: combo with BGB IC20, at 0.5 µM
# [29] = measured here: combo with cisplatin IC20, at 0.5 µM
# Chain of ATP-dependent translocase ABCB1 (Homo sapiens) (P08183 whole entry, looked up): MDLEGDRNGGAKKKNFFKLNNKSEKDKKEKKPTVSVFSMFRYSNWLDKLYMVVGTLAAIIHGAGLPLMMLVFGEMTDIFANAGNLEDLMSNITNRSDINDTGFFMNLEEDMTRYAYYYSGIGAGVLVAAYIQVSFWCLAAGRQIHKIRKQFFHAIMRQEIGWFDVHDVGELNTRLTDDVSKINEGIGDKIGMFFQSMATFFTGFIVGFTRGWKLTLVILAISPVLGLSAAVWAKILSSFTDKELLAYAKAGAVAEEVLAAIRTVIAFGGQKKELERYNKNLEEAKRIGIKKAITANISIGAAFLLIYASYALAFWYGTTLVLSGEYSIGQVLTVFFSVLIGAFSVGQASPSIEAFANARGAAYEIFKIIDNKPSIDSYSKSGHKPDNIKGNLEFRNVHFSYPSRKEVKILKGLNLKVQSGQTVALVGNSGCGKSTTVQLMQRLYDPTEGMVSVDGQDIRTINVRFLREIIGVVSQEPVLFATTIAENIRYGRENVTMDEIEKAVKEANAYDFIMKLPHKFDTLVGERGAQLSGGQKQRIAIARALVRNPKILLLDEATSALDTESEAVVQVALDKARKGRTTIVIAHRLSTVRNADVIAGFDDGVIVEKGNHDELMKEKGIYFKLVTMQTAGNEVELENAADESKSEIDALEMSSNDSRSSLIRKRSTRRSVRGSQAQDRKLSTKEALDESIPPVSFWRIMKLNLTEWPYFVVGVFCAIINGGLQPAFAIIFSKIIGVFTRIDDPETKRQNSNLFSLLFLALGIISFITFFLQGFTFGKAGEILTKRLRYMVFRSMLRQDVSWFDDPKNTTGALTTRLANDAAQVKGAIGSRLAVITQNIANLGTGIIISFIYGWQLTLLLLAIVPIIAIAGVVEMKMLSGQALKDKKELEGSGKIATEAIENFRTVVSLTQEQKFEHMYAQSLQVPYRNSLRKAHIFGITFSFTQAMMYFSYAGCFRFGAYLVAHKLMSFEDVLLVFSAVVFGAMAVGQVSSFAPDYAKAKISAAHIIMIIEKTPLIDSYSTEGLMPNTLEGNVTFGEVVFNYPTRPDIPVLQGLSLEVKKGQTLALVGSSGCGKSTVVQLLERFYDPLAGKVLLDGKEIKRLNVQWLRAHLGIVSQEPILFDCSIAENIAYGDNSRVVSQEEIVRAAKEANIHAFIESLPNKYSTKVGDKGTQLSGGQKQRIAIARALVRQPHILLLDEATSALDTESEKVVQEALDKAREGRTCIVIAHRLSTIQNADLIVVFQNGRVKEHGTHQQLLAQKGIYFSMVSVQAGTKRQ
# Chain of L-lactate dehydrogenase (Plasmodium falciparum (isolate CDC / Honduras)) (Q27743 whole entry, looked up): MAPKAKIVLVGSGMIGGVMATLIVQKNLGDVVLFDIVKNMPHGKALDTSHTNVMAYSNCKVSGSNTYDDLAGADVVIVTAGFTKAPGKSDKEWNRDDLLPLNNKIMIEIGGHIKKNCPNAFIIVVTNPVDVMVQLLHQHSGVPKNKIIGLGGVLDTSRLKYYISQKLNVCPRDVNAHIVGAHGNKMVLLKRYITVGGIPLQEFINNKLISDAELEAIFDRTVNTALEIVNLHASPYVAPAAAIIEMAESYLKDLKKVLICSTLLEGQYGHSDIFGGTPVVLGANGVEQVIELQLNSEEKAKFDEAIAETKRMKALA
smiles,measurement,setting,value
NNCCc1ccccc1,fluorescence slope change,[1],67.1% (active)
same,period change,[2],0.145 h (inactive)
same,z-score,[3],-0.0568 (inactive)
same,outcome,[4],inactive
N[C@@H](Cc1cc(I)c(Oc2cc(I)c(O)c(I)c2)c(I)c1)C(=O)O,fluorescence slope change,[1],62.7% (active)
same,outcome,[4],inactive
CC1=C(/C=C/C(C)=C/C=C/C(C)=C/C(=O)O)C(C)(C)CCC1,fluorescence slope change,[1],101% (active)
same,period change,[2],0.355 h (inactive)
same,remaining activity,[5],104% (inactive)
same,fold fluorescence,[6],4.11 [at 10 µM] (inactive)
CCOC(=O)C1=C(C)NC(C)=C(C(=O)OC)C1c1cccc([N+](=O)[O-])c1 (centres undefined),period change,[2],0.21 h (inactive)
same,z-score,[3],0.0382 (inactive)
same,remaining activity,[5],111% (inactive)
same,fold fluorescence,[6],5.19 [at 138.7 µM] (inactive)
NS(=O)(=O)c1cc2c(cc1C(F)(F)F)NC(Cc1ccccc1)NS2(=O)=O (centres undefined),fluorescence slope change,[1],16.6% (inactive)
CCc1nc(N)nc(N)c1-c1ccc(Cl)cc1,growth inhibition,[7],0% (inactive) and -1% (inactive)
same,inhibition,[8],-5% (inactive) and 5% (inactive)
same,growth inhibition,[9],94% (active) and 93% (active)
CO[C@@]1(NC(=O)Cc2cccs2)C(=O)N2C(C(=O)O)=C(COC(N)=O)CS[C@@H]21,fluorescence slope change,[1],94% (active)
NC(=O)N1c2ccccc2CC(=O)c2ccccc21,z-score,[3],0.598 (inactive)
COC1=CC(=O)C[C@@H](C)[C@]12Oc1c(Cl)c(OC)cc(OC)c1C2=O,parasite load remaining,[10],86.5% (inactive) and 55.9% (inactive) and 116% (inactive)
same,viability,[10],139% and 48% and 184%
CN(C)CCc1c[nH]c2ccc(C[C@H]3COC(=O)N3)cc12,parasite load remaining,[10],65.6% (inactive) and 76.6% (inactive) and 61% (inactive)
same,viability,[10],90.7% and 99.3% and 74.3%
same,z-score,[3],-0.511 (inactive)
Cc1ccccc1C(OCCN(C)C)c1ccccc1 (centres undefined),fluorescence slope change,[1],22.7% (inactive)
same,period change,[2],0.21 h (inactive)
CN(CCOc1ccc(CC2SC(=O)NC2=O)cc1)c1ccccn1 (centres undefined),viability,[10],80.3% and 91.8% and 74.9%
same,z-score,[3],0.0365 (inactive) and -0.614 (inactive)
same,SSMD,[11],2.43
same,cell count,[11],7680
same,plate-normalised HSF1 focus index,[11],1.15 (inactive)
CCc1cccc2c3c([nH]c12)C(CC)(CC(=O)O)OCC3 (centres undefined),fluorescence slope change,[1],73.7% (active)
same,period change,[2],-0.07 h (inactive)
N[C@@H](C(=O)N[C@@H]1C(=O)N2C(C(=O)O)=C(Cl)CS[C@H]12)c1ccccc1,z-score,[3],-0.232 (inactive)
COc1cc2nc(N(C)CCCNC(=O)C3CCCO3)nc(N)c2cc1OC (centres undefined),z-score,[3],-0.33 (inactive)
O=C1C(CCS(=O)c2ccccc2)C(=O)N(c2ccccc2)N1c1ccccc1 (centres undefined),fluorescence slope change,[1],61.4% (active)
COC(=O)Nc1nc2ccc(C(=O)c3ccccc3)cc2[nH]1,fluorescence slope change,[1],92.4% (active)
same,AC50,[4],417 nM (active)
CCCCCCNC(=O)n1cc(F)c(=O)[nH]c1=O,parasite load remaining,[10],405% (inactive) and 109% (inactive)
same,viability,[10],90% and 80.4%
same,z-score,[3],0.686 (inactive)
same,inhibition,[12]; at 0.5 µM,-23.4% (inactive) and -30.5% (inactive)
same,inhibition,[12]; [18],-16.8% and -6.28%
same,inhibition,[12]; [19],-120% and -21%
same,inhibition,[13]; at 0.5 µM,-1.02% (inactive) and -7.18% (inactive)
same,inhibition,[13]; [20],-21.9% and -3.96%
same,inhibition,[13]; [21],21% and -14.9%
same,inhibition,[14]; at 0.5 µM,5.77% (inactive) and 18.7% (inactive)
same,inhibition,[14]; [22],-24.4% and -30.3%
same,inhibition,[14]; [23],-28.4% and -20.9%
same,inhibition,[15]; at 0.5 µM,-18.7% (inactive) and -16.7% (inactive)
same,inhibition,[15]; [24],-15.8% and -16.6%
same,inhibition,[15]; [25],-25.7% and -25.2%
same,inhibition,[16]; [26],34.1% and 35.2%
same,inhibition,[16]; at 0.5 µM,11% (inactive) and 22.4% (inactive)
same,inhibition,[16]; [27],14.4% and 26.3%
same,inhibition,[17]; at 0.5 µM,7.08% (inactive) and 16.2% (inactive)
same,inhibition,[17]; [28],-8.62% and 3.35%
same,inhibition,[17]; [29],18.1% and 20.7%
NS(=O)(=O)c1cc2c(cc1Cl)NC=NS2(=O)=O,period change,[2],0.02 h (inactive)
same,outcome,[4],inactive
CCCNCC(O)COc1ccccc1C(=O)CCc1ccccc1 (centres undefined),fluorescence slope change,[1],74.2% (active)
same,period change,[2],-0.03 h (inactive)
same,outcome,[4],inactive
NS(=O)(=O)c1cc(C2(O)NC(=O)c3ccccc32)ccc1Cl (centres undefined),fluorescence slope change,[1],22.1% (inactive)
O=c1[nH]cc(F)c(=O)[nH]1,period change,[2],0.215 h (inactive)
same,outcome,[4],inactive
same,SSMD,[11],2.14
same,cell count,[11],7020
same,plate-normalised HSF1 focus index,[11],1.12 (inactive)
same,inhibition,[12]; at 0.5 µM,-19.9% (inactive)
same,inhibition,[12]; [18],-48.5%
same,inhibition,[12]; [19],13.5%
same,inhibition,[13]; at 0.5 µM,-10.4% (inactive)
same,inhibition,[13]; [20],-12.3%
same,inhibition,[13]; [21],-6.42%
same,inhibition,[14]; at 0.5 µM,0.81% (inactive)
same,inhibition,[14]; [22],-23.6%
same,inhibition,[14]; [23],-10.5%
same,inhibition,[15]; at 0.5 µM,-13.7% (inactive)
same,inhibition,[15]; [24],-7.48%
same,inhibition,[15]; [25],-1.94%
same,inhibition,[16]; [26],2.42%
same,inhibition,[16]; at 0.5 µM,-7.71% (inactive)
same,inhibition,[16]; [27],17%
same,inhibition,[17]; at 0.5 µM,-3.88% (inactive)
same,inhibition,[17]; [28],2.98%
same,inhibition,[17]; [29],-4.03%
NC(=O)c1cnccn1,fluorescence slope change,[1],13.7% (inactive)
same,period change,[2],0 h (inactive)
same,outcome,[4],inactive
Cc1ccc(-c2cc(C(F)(F)F)nn2-c2ccc(S(N)(=O)=O)cc2)cc1,AC50,[4],18600 nM (active)
same,SSMD,[11],-12.9
same,cell count,[11],5490
same,plate-normalised HSF1 focus index,[11],0.546 (inactive)
COc1ccc(OC)c(C(O)CNC(=O)CN)c1 (centres undefined),fluorescence slope change,[1],79.4% (active)
CC(C)(C)NCC(O)COc1cccc2c1C[C@H](O)[C@H](O)C2 (some centres undefined),fluorescence slope change,[1],55.3% (active)
same,parasite load remaining,[10],69.2% (inactive) and 72.2% (inactive) and 65.4% (inactive)
same,viability,[10],124% and 85.6% and 141%
Clc1ccc2c(c1)C(N1CCNCC1)=Nc1ccccc1O2,fluorescence slope change,[1],156% (active)
same,period change,[2],0.105 h (inactive)
Nc1ncn([C@@H]2O[C@H](CO)[C@@H](O)[C@H]2O)c(=O)n1,period change,[2],0.105 h (inactive)
same,parasite load remaining,[10],162% (inactive) and 170% (inactive) and 176% (inactive)
same,viability,[10],101% and 77.2% and 95%
same,AC50,[4],1660 nM (active)
same,SSMD,[11],1.14
same,cell count,[11],7120
same,plate-normalised HSF1 focus index,[11],1.04 (inactive)
